Holding throughout (assay): NCI-60 one-dose screen, 48 h (100 = growth as untreated, 0 = no growth, -100 = all killed)
Holding throughout (conditions): 10 µM

Assay [1] has as its system RPMI-8226 leukemia.
The subject of assay [2] is OVCAR-8 ovarian.
Assay [3] has as its system OVCAR-5 ovarian.
For assay [4], the system named is OVCAR-4 ovarian.
For assay [5], the system named is SK-OV-3 ovarian.
In assay [6] the test system is IGROV1 ovarian.
In assay [7] the test system is OVCAR-3 ovarian.
Assay [8] concerns HS 578T breast.
Assay [9] concerns NCI/ADR-RES ovarian.
The test system of assay [10] is T-47D breast.

Molecules are shown by their SMILES. This is part of a sample that, as a whole, favours compounds with a hit. Of some 83,000 tested, about 20% had one in any assay.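 Values shown are percent growth following 48 h exposure of cells in 96-well plates to a single concentration of compound; below 10 was considered active.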 Values without a mark were called inactive. Activity calls are given as the source filed them.

On to `COc1cc(-c2nc(-c3nnc(-c4ccccc4Cl)o3)c3ccccn23)cc(OC)c1OC`, for which the growth in assay [1] is 50.2%; in [2], 47.8%; in [3], 92.5%; in assay [4], 77.4%; in assay [5], 84.5%; in assay [6], 111%. In addition, the growth in assay [7] is 86.4%; in assay [8], 83.1%; in [9], 66.4%; in [10] it was 61.4%.
`CCCC(F)C(=O)O` (stereo not given): the growth in [1] is 98.4%; in assay [2], 98.2%; in assay [3], 115%; in [4] it was 106%; in assay [5], 98.3%; in assay [6], 107%. Also, the growth in assay [7] was 116%; in assay [8] it was 100%; in assay [9], 108%; in assay [10] it was 97.7%.
Turning to `CSCCCNC(=O)c1ccc2c(c1)/C(=C/c1[nH]c(C)cc1C)C(=O)N2`, the growth in [1] was 19.7%; in [2] it was 32.6%; in [3] it was 35.9%; in assay [4], 27.6%; in assay [5] it was 20.5%; in [6], -12.5% (active). Also, the growth is 45% in [7], -13.5% (active) in [8], 42.9% in assay [9] and 44.5% in assay [10].
For `O=C1OCC2=C1C(c1cccc(Cl)c1)c1cc3c(cc1N2CCO)CCC3` (stereo not given), the growth was 17.3% in [1]; 4.21% (active) in assay [2]; 46.1% in [3]; 50.4% in [4]; 23.5% in assay [5]; 15.9% in [6]. Besides, the growth is -54.2% (active) in assay [7], -1.05% (active) in assay [8], -23% (active) in [9] and 66.1% in assay [10].
As for `COc1cc(Cl)cc(-c2nn(-c3cccc(NC(=O)c4ccc(Cl)c(Cl)c4)c3)cc2-c2ccncc2)c1`, the growth in assay [1] was 46%; in assay [2] it was 58.4%; in assay [3], 79.2%; in assay [4] it was 58.6%; in assay [5] it was 80.1%; in assay [6] it was 71.6%. In addition, the growth in assay [7] is 53.4%; in assay [8], 63.6%; in assay [9], 61.4%; in [10], 63.2%.
As to `CCOC(=O)N1C/C(=C/c2ccc(F)cc2)C(=O)/C(=C/c2ccc(F)cc2)C1`, the growth in [1] is -29% (active); in assay [2], 9.76% (active); in [3], 24.2%; in [4], 9.8% (active); in assay [5], 12.7%; in assay [6], -34.1% (active). Besides, the growth in assay [7] was -29.2% (active); in assay [8], -10.5% (active); in assay [9], 9.49% (active); in assay [10], 30.5%.
For `Clc1ccc(Nc2ccnc(NCCNc3ccnc4cc(Cl)ccc34)n2)cc1`, the growth in assay [1] was -48.9% (active); in assay [2], 16.9%; in assay [3], 61.4%; in assay [4], 24.9%; in [5], 60%; in [6], -8.25% (active). For the same compound, the growth in assay [7] was 57.8%; in assay [8] it was -25% (active); in assay [9], 44.8%; in [10], -60.2% (active).
Take `CCC(=O)N1C/C(=C/c2ccc(Br)cc2)C(=O)/C(=C/c2ccc(Br)cc2)C1`: the growth in assay [1] is -28.2% (active); in [2], -7.14% (active); in assay [3], -22.8% (active); in assay [4], -0.254% (active); in assay [5], -30.6% (active); in assay [6], -67.6% (active). For the same compound, the growth was -62.6% (active) in [7], 9.3% (active) in assay [8], 10.2% in [9] and 13% in [10].
As for `Nc1nc(-c2ccccc2Cl)cc(-c2ccc(Cl)cc2Cl)n1`, the growth is 35.2% in [1]; 71.2% in [2]; 96.2% in assay [3]; 79.6% in assay [4]; 93% in assay [5]; 74.7% in assay [6]. For the same compound, the growth in [7] was 85.2%; in assay [8] it was 61.9%; in [9], 79.8%; in assay [10] it was 63.7%.
With `COc1ccc2c(c1)-c1c(c3cc(OC)ccc3n(CCN(C)C)c1=O)C2=O`, the growth was -14.9% (active) in assay [1]; 4.46% (active) in assay [2]; 46.3% in [3]; -28.3% (active) in [4]; 28.7% in [5]; -25.6% (active) in assay [6]. Besides, the growth in assay [7] was 6.8% (active); in assay [8] it was 25.7%; in [9], -1.87% (active); in [10], 63.8%.
As for `O=C1Nc2ccccc2C1=NC1CCCCC1`, the growth in assay [1] was 103%; in [2], 98.1%; in assay [3] it was 106%; in assay [4], 96.3%; in [5], 95.4%; in [6], 88.5%. Also, the growth in [7] is 103%; in assay [8], 116%; in assay [9] it was 103%; in assay [10], 83.1%.
Turning to `CCC(=O)N1C/C(=C/c2ccc(OC)cc2)C(=O)/C(=C/c2ccc(OC)cc2)C1`, the growth in [1] is -15.8% (active); in assay [2] it was 10.7%; in [3] it was 96.1%; in assay [4] it was 58.3%; in assay [5] it was 40.8%; in assay [6] it was 41.8%. Further, the growth in assay [7] is -6.54% (active); in assay [8] it was 9.81% (active); in assay [9], 25%; in assay [10], 57%.
Consider `COC(=O)C1=NNC(=S)N(c2cc(C)[nH]n2)C(=O)C1`, for which the growth is 98.5% in assay [1]; 101% in assay [2]; 108% in [3]; 104% in [4]; 97.9% in assay [5]; 99.9% in assay [6]. The growth in assay [7] is 108%; in assay [8] it was 105%; in [9], 99%; in [10] it was 90.2%.
Turning to `O=C(CCCCC(=O)Nc1ccc2c(c1)/C(=C/c1ccc[nH]1)C(=O)N2)NO`, the growth is 96.3% in [1]; 69.4% in [2]; 100% in assay [3]; 56.6% in assay [4]; 73.6% in assay [5]; 95.5% in [6]. Further, the growth in [7] is 36.9%; in assay [8], 72.4%; in assay [9] it was 93.8%; in [10], 0.269% (active).

Values taken from PubChem BioAssay (NCI).
